Data as given in the supplement of paper PMC11732987, “Enantioselective OTUD7B fragment discovery through chemoproteomics screening and high-throughput optimisation” (Communications Chemistry, 2025).

What was measured:
Assay in all cases: log2 ratio of Biotin-Ahx-Ub-VS probe labelling (compound/DMSO); higher = less target engagement, active = hit call of the paper (q ≤ 0.05, log2 ratio ≤ -1)
Conditions in all cases: treatment time: 3 h
[1] = compound: ClCC(=O)N[C@H]1CCCc2ccccc12
Outline: (§1)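 Values are average ratios of compound to vehicle from an unpaired t-test, limited to proteins with at least two unique peptides. HEK293T lysate (495 µg per sample, in Tris/CHAPS/IGEPAL buffer with protease inhibitors) was exposed in triplicate to a concentration series of compound or to vehicle for 3 h, then to Biotin-Ahx-Ub-VS at 0.5 µM final for 1 h. Labelled deubiquitinases were enriched on NeutrAvidin, digested with LysC and trypsin, and analysed by diaPASEF LC-MS/MS. Ratios are given on a log2 scale from Spectronaut label-free protein quantities normalised to the global median.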

[2] = compound: CCC1N(CCc2cc(OC)c(Cl)cc12)C(=O)CCl
Outline: (§2)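 Compound at 50 or 200 µM, or DMSO, was applied for 3 h in triplicate to HEK293T lysate (495 µg per sample, Tris/CHAPS/IGEPAL buffer with protease inhibitors), after which Biotin-Ahx-Ub-VS was added at 0.5 µM final for 1 h. The labelled DUBs were pulled down with NeutrAvidin, digested with LysC and trypsin, and run by diaPASEF LC-MS/MS. Ratios are averaged base-two logs of compound over DMSO from median-normalised label-free quantities by unpaired t-test, counting only proteins with at least 2 unique peptides.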

[3] = compound: CCCC1N(CCc2cc(OC)c(OC)cc12)C(=O)CCl
Outline: as §2

[4] = compound: CCC1N(CCc2sccc12)C(=O)CCl
Outline: as §2

[5] = compound: CN1c2ccccc2C(CS1(=O)=O)NC(=O)CCl
Outline: as §2

[6] = compound: Cl.ClCC(=O)N1CCc2ncncc2C1
Outline: as §2

[7] = compound: Cl.Cn1ncc2C(CCCc12)NC(=O)CCl
Outline: as §2

[8] = compound: ClCC(=O)NC1CCOc2ccccc12
Outline: as §2

[9] = compound: ClCC(=O)NC1CCCc2ccccc12
Outline: as §1

[10] = compound: ClCC(=O)N[C@@H]1CCCc2ccccc12
Outline: as §1

Measured: log2 ratio of Biotin-Ahx-Ub-VS probe labelling

USP15 (UniProt Q9Y4E8)
Chain of UniProt Q9Y4E8 (Q9Y4E8 whole entry): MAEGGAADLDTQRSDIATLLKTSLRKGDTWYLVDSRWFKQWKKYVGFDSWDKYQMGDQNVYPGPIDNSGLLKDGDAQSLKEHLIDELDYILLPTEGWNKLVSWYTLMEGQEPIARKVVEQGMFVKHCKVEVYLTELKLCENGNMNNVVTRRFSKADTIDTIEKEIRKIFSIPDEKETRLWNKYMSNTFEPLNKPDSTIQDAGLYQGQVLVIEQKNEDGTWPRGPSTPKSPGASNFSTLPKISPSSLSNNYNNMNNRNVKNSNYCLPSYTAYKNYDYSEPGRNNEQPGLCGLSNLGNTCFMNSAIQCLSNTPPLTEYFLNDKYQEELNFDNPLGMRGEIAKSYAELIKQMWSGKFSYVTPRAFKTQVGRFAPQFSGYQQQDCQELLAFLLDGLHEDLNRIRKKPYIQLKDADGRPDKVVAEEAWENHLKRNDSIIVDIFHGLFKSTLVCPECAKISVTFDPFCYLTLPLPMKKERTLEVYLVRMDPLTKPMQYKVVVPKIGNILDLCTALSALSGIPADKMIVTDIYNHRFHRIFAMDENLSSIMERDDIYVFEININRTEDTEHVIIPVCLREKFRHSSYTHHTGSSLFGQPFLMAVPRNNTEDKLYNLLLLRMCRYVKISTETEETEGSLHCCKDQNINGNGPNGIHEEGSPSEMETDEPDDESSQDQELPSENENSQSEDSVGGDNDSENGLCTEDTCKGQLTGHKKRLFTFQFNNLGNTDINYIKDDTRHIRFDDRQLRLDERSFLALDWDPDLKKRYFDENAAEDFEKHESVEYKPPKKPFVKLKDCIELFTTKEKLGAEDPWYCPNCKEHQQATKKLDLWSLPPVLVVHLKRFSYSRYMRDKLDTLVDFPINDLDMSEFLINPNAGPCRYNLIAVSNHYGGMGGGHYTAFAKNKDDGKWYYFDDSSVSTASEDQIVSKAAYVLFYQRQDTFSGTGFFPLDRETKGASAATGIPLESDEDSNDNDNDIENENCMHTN
active: [3]; compound concentration: 200uM -1.38
inactive: [1]; compound concentration: 3.13uM -0.0661 | [1]; compound concentration: 6.25uM 0.0971 | [1]; compound concentration: 12.5uM -0.119 | [1]; compound concentration: 25uM -0.0896 | [1]; compound concentration: 50uM -0.0399 | [1]; compound concentration: 100uM -0.0575 | [1]; compound concentration: 200uM -0.135 | [2]; compound concentration: 50uM -0.143 | [2]; compound concentration: 200uM -0.873 | [3]; compound concentration: 50uM -0.696

USP36 (UniProt Q9P275)
Chain of UniProt Q9P275 (Q9P275 whole entry): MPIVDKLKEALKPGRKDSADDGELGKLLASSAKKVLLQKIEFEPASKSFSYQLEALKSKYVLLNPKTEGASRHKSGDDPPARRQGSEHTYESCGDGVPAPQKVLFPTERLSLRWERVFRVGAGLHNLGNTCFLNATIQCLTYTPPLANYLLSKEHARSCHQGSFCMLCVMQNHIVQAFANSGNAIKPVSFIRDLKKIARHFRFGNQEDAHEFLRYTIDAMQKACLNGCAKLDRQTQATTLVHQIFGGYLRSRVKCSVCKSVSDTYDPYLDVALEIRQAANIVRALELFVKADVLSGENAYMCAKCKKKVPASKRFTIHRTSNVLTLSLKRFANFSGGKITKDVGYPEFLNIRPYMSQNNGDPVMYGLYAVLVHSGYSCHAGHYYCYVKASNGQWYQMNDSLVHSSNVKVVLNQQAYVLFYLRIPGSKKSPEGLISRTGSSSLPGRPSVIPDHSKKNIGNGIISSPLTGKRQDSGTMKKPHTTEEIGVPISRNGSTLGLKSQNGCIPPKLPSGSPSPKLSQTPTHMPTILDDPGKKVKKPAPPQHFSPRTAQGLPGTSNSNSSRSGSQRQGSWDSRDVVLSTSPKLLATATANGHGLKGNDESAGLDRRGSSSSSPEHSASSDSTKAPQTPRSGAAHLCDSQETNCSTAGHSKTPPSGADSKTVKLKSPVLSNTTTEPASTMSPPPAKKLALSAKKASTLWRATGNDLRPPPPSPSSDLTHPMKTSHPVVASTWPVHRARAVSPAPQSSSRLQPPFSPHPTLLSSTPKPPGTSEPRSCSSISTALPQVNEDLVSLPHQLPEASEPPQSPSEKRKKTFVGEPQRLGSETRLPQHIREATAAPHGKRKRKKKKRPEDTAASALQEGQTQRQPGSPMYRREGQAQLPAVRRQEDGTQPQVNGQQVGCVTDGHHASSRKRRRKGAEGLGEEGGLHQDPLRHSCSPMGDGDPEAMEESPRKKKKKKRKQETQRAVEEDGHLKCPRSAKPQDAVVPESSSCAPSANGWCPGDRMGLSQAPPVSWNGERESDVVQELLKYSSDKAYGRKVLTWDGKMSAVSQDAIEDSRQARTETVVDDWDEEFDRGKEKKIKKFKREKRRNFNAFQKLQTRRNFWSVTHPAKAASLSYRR
inactive: [4]; compound concentration: 50uM 0.0835 | [4]; compound concentration: 200uM 0.229 | [5]; compound concentration: 50uM -0.127 | [5]; compound concentration: 200uM -0.0119 | [6]; compound concentration: 50uM -0.031 | [6]; compound concentration: 200uM -0.0419 | [7]; compound concentration: 50uM -0.145 | [7]; compound concentration: 200uM 0.158 | [8]; compound concentration: 50uM -0.121 | [8]; compound concentration: 200uM 0.283 | [9]; compound concentration: 0.78uM 0.0108 | [9]; compound concentration: 1.56uM -0.0128 | [9]; compound concentration: 3.13uM -0.0405 | [9]; compound concentration: 6.25uM -0.0421 | [9]; compound concentration: 12.5uM -0.0282 | [9]; compound concentration: 25uM -0.0131 | [9]; compound concentration: 50uM -0.0217 | [9]; compound concentration: 100uM -0.0954 | [9]; compound concentration: 200uM -0.112 | [10]; compound concentration: 0.78uM 0.107 | [10]; compound concentration: 1.56uM -0.0192 | [10]; compound concentration: 3.13uM 0.083 | [10]; compound concentration: 6.25uM 0.157 | [10]; compound concentration: 12.5uM 0.0169 | [10]; compound concentration: 25uM 0.092 | [10]; compound concentration: 50uM -0.0214 | [10]; compound concentration: 100uM 0.019 | [10]; compound concentration: 200uM -0.0674 | [1]; compound concentration: 0.78uM -0.0951 | [1]; compound concentration: 1.56uM 0.0305 | [1]; compound concentration: 3.13uM 0.102 | [1]; compound concentration: 6.25uM -0.0246 | [1]; compound concentration: 12.5uM -0.0557 | [1]; compound concentration: 25uM -0.0153 | [1]; compound concentration: 50uM -0.0239 | [1]; compound concentration: 100uM -0.0145 | [1]; compound concentration: 200uM 0.0455 | [2]; compound concentration: 50uM -0.334 | [2]; compound concentration: 200uM -0.141 | [3]; compound concentration: 50uM -0.272 | [3]; compound concentration: 200uM -0.0152

FAM105A (UniProt Q9NUU6)
Chain of UniProt Q9NUU6 (Q9NUU6 whole entry): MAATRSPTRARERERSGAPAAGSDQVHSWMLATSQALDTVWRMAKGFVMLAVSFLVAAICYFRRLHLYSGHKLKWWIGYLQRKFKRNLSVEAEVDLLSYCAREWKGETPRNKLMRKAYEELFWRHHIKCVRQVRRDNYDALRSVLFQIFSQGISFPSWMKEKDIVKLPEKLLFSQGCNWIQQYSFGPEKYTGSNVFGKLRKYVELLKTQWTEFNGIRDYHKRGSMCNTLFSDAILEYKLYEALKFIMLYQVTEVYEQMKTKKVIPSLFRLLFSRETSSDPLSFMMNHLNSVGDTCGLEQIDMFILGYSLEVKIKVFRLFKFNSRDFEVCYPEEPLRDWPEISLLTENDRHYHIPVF
inactive: [4]; compound concentration: 50uM -0.137 | [4]; compound concentration: 200uM -0.0129 | [5]; compound concentration: 50uM 0.0298 | [5]; compound concentration: 200uM 0.102 | [6]; compound concentration: 50uM -0.0634 | [6]; compound concentration: 200uM -0.355 | [7]; compound concentration: 50uM -0.00158 | [7]; compound concentration: 200uM -0.0665 | [8]; compound concentration: 50uM -0.0638 | [8]; compound concentration: 200uM -0.105 | [9]; compound concentration: 0.78uM 0.0819 | [9]; compound concentration: 1.56uM 0.102 | [9]; compound concentration: 3.13uM -0.00663 | [9]; compound concentration: 6.25uM 0.0556 | [9]; compound concentration: 12.5uM 0.00386 | [9]; compound concentration: 25uM -0.153 | [9]; compound concentration: 50uM 0.14 | [9]; compound concentration: 100uM -0.0653 | [9]; compound concentration: 200uM 0.157 | [10]; compound concentration: 0.78uM 0.0146 | [10]; compound concentration: 1.56uM 0.139 | [10]; compound concentration: 3.13uM 0.288 | [10]; compound concentration: 6.25uM 0.071 | [10]; compound concentration: 12.5uM -0.0354 | [10]; compound concentration: 25uM -0.00679 | [10]; compound concentration: 50uM 0.0826 | [10]; compound concentration: 100uM 0.0658 | [10]; compound concentration: 200uM -0.0519 | [1]; compound concentration: 0.78uM 0.122 | [1]; compound concentration: 1.56uM -0.0166 | [1]; compound concentration: 3.13uM 0.227 | [1]; compound concentration: 6.25uM 0.317 | [1]; compound concentration: 12.5uM 0.0169 | [1]; compound concentration: 25uM 0.0586 | [1]; compound concentration: 50uM -0.064 | [1]; compound concentration: 100uM 0.0853 | [1]; compound concentration: 200uM 0.091 | [2]; compound concentration: 50uM 0.0998 | [2]; compound concentration: 200uM -0.0916 | [3]; compound concentration: 50uM -0.253 | [3]; compound concentration: 200uM -0.175

USP20 (UniProt Q9Y2K6)
Chain of UniProt Q9Y2K6 (Q9Y2K6 whole entry): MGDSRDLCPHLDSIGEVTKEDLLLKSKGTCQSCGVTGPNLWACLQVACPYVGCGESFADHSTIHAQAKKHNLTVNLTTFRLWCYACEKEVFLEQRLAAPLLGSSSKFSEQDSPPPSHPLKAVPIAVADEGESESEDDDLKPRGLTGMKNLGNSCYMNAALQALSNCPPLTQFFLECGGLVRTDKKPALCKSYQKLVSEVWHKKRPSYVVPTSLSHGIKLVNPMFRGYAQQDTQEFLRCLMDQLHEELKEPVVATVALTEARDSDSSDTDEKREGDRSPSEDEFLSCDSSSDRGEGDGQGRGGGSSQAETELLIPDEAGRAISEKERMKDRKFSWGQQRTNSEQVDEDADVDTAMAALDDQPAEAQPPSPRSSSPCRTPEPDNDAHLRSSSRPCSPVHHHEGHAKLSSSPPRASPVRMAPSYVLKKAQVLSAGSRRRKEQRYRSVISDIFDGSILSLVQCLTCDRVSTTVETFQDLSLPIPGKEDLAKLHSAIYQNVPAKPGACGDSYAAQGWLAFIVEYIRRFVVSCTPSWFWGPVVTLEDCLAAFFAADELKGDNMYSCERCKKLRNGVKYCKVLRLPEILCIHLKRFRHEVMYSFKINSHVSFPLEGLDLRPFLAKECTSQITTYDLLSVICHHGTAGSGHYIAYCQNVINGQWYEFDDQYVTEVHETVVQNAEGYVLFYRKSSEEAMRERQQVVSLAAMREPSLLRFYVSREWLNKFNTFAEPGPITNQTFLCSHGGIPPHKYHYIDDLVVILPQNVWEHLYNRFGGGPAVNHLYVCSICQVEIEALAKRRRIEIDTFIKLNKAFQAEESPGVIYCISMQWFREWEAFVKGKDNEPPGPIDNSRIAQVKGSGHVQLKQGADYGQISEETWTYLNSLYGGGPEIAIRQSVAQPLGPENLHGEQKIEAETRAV
inactive: [9]; compound concentration: 0.78uM -0.154 | [9]; compound concentration: 1.56uM -0.0255 | [9]; compound concentration: 3.13uM -0.00841 | [9]; compound concentration: 6.25uM -0.000882 | [9]; compound concentration: 12.5uM -0.0255 | [9]; compound concentration: 25uM 0.0283 | [9]; compound concentration: 50uM 0.0248 | [9]; compound concentration: 100uM -0.235 | [9]; compound concentration: 200uM -0.41 | [10]; compound concentration: 0.78uM -0.0803 | [10]; compound concentration: 1.56uM 0.0532 | [10]; compound concentration: 3.13uM -0.0362 | [10]; compound concentration: 6.25uM -0.00476 | [10]; compound concentration: 12.5uM -0.141 | [10]; compound concentration: 25uM -0.125 | [10]; compound concentration: 50uM -0.102 | [10]; compound concentration: 100uM -0.0854 | [10]; compound concentration: 200uM -0.279 | [1]; compound concentration: 0.78uM -0.0632 | [1]; compound concentration: 1.56uM 0.0904 | [1]; compound concentration: 3.13uM -0.0898 | [1]; compound concentration: 6.25uM 0.0566 | [1]; compound concentration: 12.5uM 0.0631 | [1]; compound concentration: 25uM -0.0313 | [1]; compound concentration: 50uM 0.0027 | [1]; compound concentration: 100uM -0.13 | [1]; compound concentration: 200uM -0.329

UCHL1 (UniProt P09936)
Chain of UniProt P09936 (P09936 whole entry, looked up): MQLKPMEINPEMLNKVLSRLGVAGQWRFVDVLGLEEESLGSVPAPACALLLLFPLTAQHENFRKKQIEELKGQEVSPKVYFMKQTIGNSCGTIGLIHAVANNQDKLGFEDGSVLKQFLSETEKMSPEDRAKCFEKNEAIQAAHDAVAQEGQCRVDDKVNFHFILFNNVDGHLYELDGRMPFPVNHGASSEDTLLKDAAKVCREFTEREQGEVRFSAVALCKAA
inactive: [4]; compound concentration: 50uM -0.0927 | [4]; compound concentration: 200uM 0.068 | [5]; compound concentration: 50uM -0.207 | [5]; compound concentration: 200uM -0.242 | [6]; compound concentration: 50uM -0.16 | [6]; compound concentration: 200uM -0.504 | [7]; compound concentration: 50uM -0.114 | [7]; compound concentration: 200uM 0.145 | [8]; compound concentration: 50uM 0.105 | [8]; compound concentration: 200uM 0.0647 | [9]; compound concentration: 0.78uM -0.218 | [9]; compound concentration: 1.56uM -0.0576 | [9]; compound concentration: 3.13uM -0.283 | [9]; compound concentration: 6.25uM -0.158 | [9]; compound concentration: 12.5uM -0.19 | [9]; compound concentration: 25uM -0.341 | [9]; compound concentration: 50uM -0.22 | [9]; compound concentration: 100uM -0.163 | [9]; compound concentration: 200uM -0.254 | [10]; compound concentration: 0.78uM -0.29 | [10]; compound concentration: 1.56uM -0.214 | [10]; compound concentration: 3.13uM -0.161 | [10]; compound concentration: 6.25uM -0.154 | [10]; compound concentration: 12.5uM -0.211 | [10]; compound concentration: 25uM -0.116 | [10]; compound concentration: 50uM -0.259 | [10]; compound concentration: 100uM -0.155 | [10]; compound concentration: 200uM -0.0847 | [1]; compound concentration: 0.78uM -0.211 | [1]; compound concentration: 1.56uM -0.304 | [1]; compound concentration: 3.13uM -0.239 | [1]; compound concentration: 6.25uM -0.187 | [1]; compound concentration: 12.5uM -0.239 | [1]; compound concentration: 25uM -0.196 | [1]; compound concentration: 50uM -0.16 | [1]; compound concentration: 100uM -0.204 | [1]; compound concentration: 200uM -0.267 | [2]; compound concentration: 50uM 0.0838 | [2]; compound concentration: 200uM 0.00983 | [3]; compound concentration: 50uM -0.262 | [3]; compound concentration: 200uM -0.45

USP16 (UniProt Q9Y5T5)
Chain of UniProt Q9Y5T5 (Q9Y5T5 whole entry, looked up): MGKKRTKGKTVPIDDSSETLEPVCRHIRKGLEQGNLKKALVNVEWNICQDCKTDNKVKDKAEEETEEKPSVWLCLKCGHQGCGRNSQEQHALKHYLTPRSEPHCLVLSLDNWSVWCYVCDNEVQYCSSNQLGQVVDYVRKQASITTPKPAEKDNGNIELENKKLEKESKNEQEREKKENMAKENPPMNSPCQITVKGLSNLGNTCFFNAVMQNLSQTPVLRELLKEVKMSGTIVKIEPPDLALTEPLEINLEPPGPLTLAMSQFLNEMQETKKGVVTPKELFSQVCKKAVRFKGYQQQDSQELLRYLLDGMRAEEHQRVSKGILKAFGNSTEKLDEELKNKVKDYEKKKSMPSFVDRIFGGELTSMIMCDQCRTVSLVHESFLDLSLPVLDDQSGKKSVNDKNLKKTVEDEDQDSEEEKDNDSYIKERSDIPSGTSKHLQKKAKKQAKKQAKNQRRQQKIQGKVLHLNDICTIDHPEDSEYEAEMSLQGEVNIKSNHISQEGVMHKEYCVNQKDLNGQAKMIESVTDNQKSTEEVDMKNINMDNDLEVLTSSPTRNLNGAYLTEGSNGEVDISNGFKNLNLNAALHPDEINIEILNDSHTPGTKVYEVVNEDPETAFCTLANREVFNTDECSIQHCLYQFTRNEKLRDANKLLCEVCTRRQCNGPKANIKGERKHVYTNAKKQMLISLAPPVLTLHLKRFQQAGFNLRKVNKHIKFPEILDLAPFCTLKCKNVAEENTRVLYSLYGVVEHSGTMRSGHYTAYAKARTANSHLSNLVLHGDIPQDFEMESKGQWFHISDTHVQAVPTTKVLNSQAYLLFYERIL
inactive: [4]; compound concentration: 50uM -0.0823 | [4]; compound concentration: 200uM -0.556 | [5]; compound concentration: 50uM -0.113 | [5]; compound concentration: 200uM -0.275 | [6]; compound concentration: 50uM 0.0401 | [6]; compound concentration: 200uM -0.748 | [7]; compound concentration: 50uM -0.209 | [7]; compound concentration: 200uM -0.00919 | [8]; compound concentration: 50uM -0.0288 | [8]; compound concentration: 200uM -0.558 | [9]; compound concentration: 0.78uM -0.182 | [9]; compound concentration: 1.56uM -0.165 | [9]; compound concentration: 3.13uM -0.0224 | [9]; compound concentration: 6.25uM -0.111 | [9]; compound concentration: 12.5uM -0.299 | [9]; compound concentration: 25uM -0.0714 | [9]; compound concentration: 50uM -0.0894 | [9]; compound concentration: 100uM -0.233 | [9]; compound concentration: 200uM -0.491 | [10]; compound concentration: 0.78uM -0.0997 | [10]; compound concentration: 1.56uM -0.0515 | [10]; compound concentration: 3.13uM -0.248 | [10]; compound concentration: 6.25uM -0.0769 | [10]; compound concentration: 12.5uM -0.00208 | [10]; compound concentration: 25uM -0.0915 | [10]; compound concentration: 50uM -0.387 | [10]; compound concentration: 100uM -0.167 | [10]; compound concentration: 200uM -0.479 | [1]; compound concentration: 0.78uM -0.177 | [1]; compound concentration: 1.56uM -0.318 | [1]; compound concentration: 3.13uM 0.0709 | [1]; compound concentration: 6.25uM -0.00683 | [1]; compound concentration: 12.5uM -0.0549 | [1]; compound concentration: 25uM 0.0133 | [1]; compound concentration: 50uM 0.0578 | [1]; compound concentration: 100uM -0.181 | [1]; compound concentration: 200uM -0.253 | [2]; compound concentration: 50uM -0.285 | [2]; compound concentration: 200uM -0.652 | [3]; compound concentration: 50uM -0.265 | [3]; compound concentration: 200uM -0.972
